Measured values taken from PubChem BioAssay AID493194 (Broad Institute, 2011).
Potency and affinity values are given separately. Results filed as inconclusive are left out. Active and inactive are the calls of the source.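 How the source made its calls: active means a valid curve of falling signal whose half-effect concentration is at most ten times the top tested dose; inconclusive means flat curve at 30 to 70% inhibition, or poor fit; inactive means signal rise, flat within 30%, or potency beyond limit.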

target: Scavenger receptor class B member 1 (Mus musculus) (UniProt Q61009); test: mouse SR-BI DiI-HDL uptake blockers – ldlA[mSR-BI] cells, fluorescence, cherry pick, dose response (AID 493194); details: CHO ldlA[mSR-BI] DiI-HDL uptake fluorescence, 3 h; series mostly up to 35 µM; activity change, negative = inhibition: at the top concentration;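 further: CHO cells lacking LDL receptor and overexpressing mouse SR-BI; cellular uptake of fluorescently labeled HDL measured as cell fluorescence; 0% = median of neutral control wells and -100% = median of positive control wells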
Sequence (Q61009 whole entry, looked up): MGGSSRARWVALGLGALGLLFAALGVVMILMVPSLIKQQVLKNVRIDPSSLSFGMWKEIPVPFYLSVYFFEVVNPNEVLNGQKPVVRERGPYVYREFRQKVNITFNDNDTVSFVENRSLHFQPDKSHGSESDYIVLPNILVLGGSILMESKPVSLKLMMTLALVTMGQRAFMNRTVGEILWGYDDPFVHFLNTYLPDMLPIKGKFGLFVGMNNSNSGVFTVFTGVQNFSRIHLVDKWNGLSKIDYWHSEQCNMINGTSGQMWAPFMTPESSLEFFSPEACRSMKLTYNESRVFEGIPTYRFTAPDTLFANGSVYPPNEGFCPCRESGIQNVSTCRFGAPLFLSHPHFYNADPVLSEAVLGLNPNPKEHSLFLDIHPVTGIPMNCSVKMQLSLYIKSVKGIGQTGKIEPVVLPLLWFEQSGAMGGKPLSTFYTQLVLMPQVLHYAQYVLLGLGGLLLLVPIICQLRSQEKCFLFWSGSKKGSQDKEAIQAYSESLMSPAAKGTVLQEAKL

Activity change, negative = inhibition, inactive:
CCCCc1nnc(NC(=O)c2ccc(OCc3c(C)noc3C)cc2)s1 -0.944%
COc1ccc(NC(=O)Nc2nnc(-c3ccccc3SCc3ccccc3)s2)cc1 56.2%
COc1ccc(-c2nc(-c3ccc(O)cc3O)cs2)cc1OC -21.4%
Cc1cc(CN(C)C(=O)C2CCC(=O)N(CCc3cccc(F)c3)C2)on1 (configuration not stated) -5.46%
O=C(Nc1ccn(Cc2c(F)c(F)c(F)c(F)c2F)n1)c1ccc(COc2ccccc2Cl)cc1 57.4%
O=C(c1ccc(S(=O)(=O)NCc2ccco2)cc1)N1CCN(Cc2ccccc2)CC1 -36.1%
CCN(C(=O)COn1nnc2ccc(S(=O)(=O)N(C)C)cc21)C1CCS(=O)(=O)C1 (configuration not stated) -1.5%
O=C(c1ccc(S(=O)(=O)NCc2ccco2)cc1)N1CCN(Cc2ccccc2F)CC1 -13.8%
CCCC(=O)N1c2ccc(-c3csc(N)n3)cc2CC1C (configuration not stated) -43.6%
O=C(Nc1cccc(-c2csc(Nc3ccc(Cl)cc3)n2)c1)c1cccc(C(F)(F)F)c1 -46.5%
O=C1[C@@H]2Cc3c([nH]c4ccccc34)C(c3cccc([N+](=O)[O-])c3)N2C(=O)CN1CCCO (some centres not stated) -30.1%
COc1ccc2sc(-c3ccc(N(C)C)cc3)c(C#Cc3cncn3C)c2c1 10.8%
CCOc1ccccc1NC(=O)C(CC(C)C)NC(=O)C1CCC(C)CC1 (configuration not stated) -35.8%
COc1ccc(N2CC(C(=O)N3CCN(S(=O)(=O)c4ccc(F)c(F)c4)CC3)CC2=O)c(OC)c1 (configuration not stated) 20.3%
O=C(CN1CCOCC1)Nc1nc(-c2ccc3c(c2)CCN3S(=O)(=O)c2ccccc2)cs1 118%
Clc1ccc(Cn2nnc(-c3ccc(N4CCOCC4)cc3)n2)cc1 28.1%
CCCOc1ccc(C(=O)Nc2ccc(S(=O)(=O)N3C[C@@H]4C[C@@H](C3)c3cccc(=O)n3C4)cc2)cc1 -3.84%
O=C(Nc1nc(-c2ccccn2)cs1)c1ccc(-c2ccccc2F)o1 10.7%
CN(C(=O)COC(=O)c1c[nH]c(=O)[nH]c1=O)C1CCCCC1 50.6%
CC[C@H](C)[C@H](NC(=O)c1ccc(Cl)cc1)C(=O)OCC(=O)c1ccc2c(c1)NC(=O)CO2 -32%
CNC(=O)c1ccc(Nc2nnc(-c3ccc(O)cc3)c3ccccc23)cc1 -10.1%
O=C(OCc1ccccc1)N1CCC2CC1c1cc(-c3ccccc3)ccc12 (configuration not stated) 36.1%
